High-throughput results from PubChem.
In the library only some 2.9% were active in any assay of this set; here they are far more common.
pPAFAH inh: pPAFAH enzyme inhibitors, primary screen, biochemical, fluorescence polarization, human. Platelet-activating factor acetylhydrolase (Homo sapiens), Q13093. recombinant pPAFAH, FP-rhodamine probe fluorescence polarization. inhibition, % at 3.39 µM. actives 1.5% (n = 330,000);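 active = inhibition above the mean inhibition across the screen plus 3 SD, cut at about 25% in these data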;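 also: inhibitors block binding of the rhodamine activity-based probe so polarization drops; 0% = enzyme with DMSO and 100% = wells lacking pPAFAH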
Target sequence (Q13093 whole entry, looked up): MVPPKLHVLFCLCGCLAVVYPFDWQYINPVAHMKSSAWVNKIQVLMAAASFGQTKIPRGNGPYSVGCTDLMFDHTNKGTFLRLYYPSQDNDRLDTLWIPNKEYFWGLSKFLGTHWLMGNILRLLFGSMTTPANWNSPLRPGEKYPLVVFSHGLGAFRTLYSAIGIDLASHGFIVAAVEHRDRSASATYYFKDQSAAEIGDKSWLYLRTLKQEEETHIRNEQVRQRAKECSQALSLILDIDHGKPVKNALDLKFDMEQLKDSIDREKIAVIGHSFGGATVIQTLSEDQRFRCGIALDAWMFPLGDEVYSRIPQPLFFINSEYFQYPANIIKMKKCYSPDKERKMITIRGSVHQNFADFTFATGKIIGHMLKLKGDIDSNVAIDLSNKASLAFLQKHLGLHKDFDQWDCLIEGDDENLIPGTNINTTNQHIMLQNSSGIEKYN
EBNA-1 inhibitor: EBNA-1 DNA-binding inhibitors, primary screen, biochemical, fluorescence polarization; inhibition, % at 14.8 µM; AID 1950, 2009; actives 0.34% (n = 300,000); in the data active = inhibition above about 28%
PAFAH1B3 inh: PAFAH1B3 enzyme inhibitors, primary screen, biochemical, fluorescence polarization, human. Platelet-activating factor acetylhydrolase IB subunit alpha1 (Homo sapiens), Q15102. recombinant PAFAH1B3, FP-rhodamine probe. inhibition, % at 3.39 µM. actives 0.28% (n = 340,000);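 active = inhibition above the screen-wide average of all tested compounds plus 3 SD, cut at about 25% in these data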;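 also: 0% = enzyme with DMSO only and 100% = wells lacking PAFAH1B3 protein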
PAFAH1B2 inh: PAFAH1B2 enzyme inhibitors, primary screen, biochemical, fluorescence polarization, human; actives 1.2% (n = 340,000); inhibition, % at 3.39 µM; recombinant PAFAH1B2, FP-rhodamine activity probe; AID 492953, 2010;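 active = inhibition above the mean of all tested compounds plus 3 SD, cut at about 24% in these data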;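 also: 0% = enzyme with DMSO and 100% = wells lacking PAFAH1B2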
PAFAH2 inh: PAFAH2 enzyme inhibitors, primary screen, biochemical, fluorescence polarization, human. actives 0.99% (n = 340,000). Platelet-activating factor acetylhydrolase 2, cytoplasmic (Homo sapiens), Q99487. recombinant PAFAH2, FP-rhodamine activity probe. inhibition, % at 3.39 µM. AID 492956, 2010;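 active = inhibition above the mean over all tested compounds plus 3 SD, cut at about 30% in these data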;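 also: inhibitors block probe labeling of enzyme so polarization drops; 0% = enzyme with DMSO and 100% = wells lacking PAFAH2 protein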
ZTA counter: blocks Epstein-Barr virus ZTA, an EBNA-1 counter-screen. P03206. ZTA-DNA binding, fluorescence polarization. AID 2234. inhibition, % at 11 µM. actives 0.15% (n = 320,000); in the data active = inhibition above about 33%
* = called active by the depositor.

`COc1cccc(CN(C)C(=O)c2cc(S(=O)(=O)NC3CCCCC3)ccc2C)c1` gave pPAFAH inh 34*, PAFAH1B3 inh -1, PAFAH1B2 inh 7 and PAFAH2 inh 10.
For O=C1CCNc2cc3ccccc3cc21 the results were pPAFAH inh 31*, EBNA-1 inhibitor -15, PAFAH1B3 inh 9, PAFAH1B2 inh 3, PAFAH2 inh 4 and ZTA counter -8.
Screening Oc1cccc(/C=N/Nc2ncnc3c2ncn3Cc2ccccc2)c1 returned pPAFAH inh 0, EBNA-1 inhibitor 1, PAFAH1B3 inh 3, PAFAH1B2 inh 8, PAFAH2 inh -6 and ZTA counter 1.
For CCN1CCN(S(=O)(=O)c2ccc(Cl)c(C(=O)NC3CC3)c2)CC1 the results were pPAFAH inh -1, PAFAH1B3 inh 9, PAFAH1B2 inh 24*, PAFAH2 inh 5 and ZTA counter -2.
N#Cc1c(NC(=O)CSc2ncccn2)oc(-c2ccccc2)c1-c1ccccc1 was read as pPAFAH inh 32*, EBNA-1 inhibitor -15, PAFAH1B3 inh 6, PAFAH1B2 inh 12, PAFAH2 inh 1 and ZTA counter -6.
For COc1ccc2[nH]cc(CCNC(=O)COc3cc(C)cc4oc(=O)cc(C)c34)c2c1 the results were pPAFAH inh 3, EBNA-1 inhibitor 2, PAFAH1B3 inh 7, PAFAH1B2 inh 25*, PAFAH2 inh 16 and ZTA counter 3.
CCN1/C(=C/C=C/C=C/c2sc3ccccc3[n+]2CC)Sc2ccccc21 was read as pPAFAH inh -94.
Screening Clc1ccc2c(c1)Nc1ccccc1CC2 returned pPAFAH inh 1, EBNA-1 inhibitor 7, PAFAH1B3 inh 8, PAFAH1B2 inh 1, PAFAH2 inh 4 and ZTA counter 8.
For COc1ccc(S(=O)(=O)Oc2cccc(C(=S)N3CCOCC3)c2)cc1 the results were pPAFAH inh -2, EBNA-1 inhibitor 1, PAFAH1B3 inh 1, PAFAH1B2 inh 26*, PAFAH2 inh 1 and ZTA counter 1.
`Cc1nc(N2CCCCC2)sc1C(=O)c1ccc(SCCO)c([N+](=O)[O-])c1` gave pPAFAH inh 27*, EBNA-1 inhibitor 5, PAFAH1B3 inh 6, PAFAH1B2 inh 2, PAFAH2 inh 1 and ZTA counter 10.
Screening O=c1cc(-c2ccccc2)nc2cc(-c3ccco3)[nH]n12 returned pPAFAH inh 27*, EBNA-1 inhibitor -21, PAFAH1B3 inh 3, PAFAH1B2 inh 1, PAFAH2 inh -7 and ZTA counter -9.
`CCN(CC)C(=S)Nc1cc(C(=O)OC)ccc1C(=O)OC` gave pPAFAH inh 1, EBNA-1 inhibitor 3, PAFAH1B3 inh 5, PAFAH1B2 inh 4, PAFAH2 inh 4 and ZTA counter -3.
Screening O=C(O)C1CCCN(S(=O)(=O)c2ccc(Cl)s2)C1 (configuration not stated) returned pPAFAH inh 4, EBNA-1 inhibitor 7, PAFAH1B3 inh 6, PAFAH1B2 inh 29*, PAFAH2 inh -2 and ZTA counter -12.
`CCCC(=O)N(c1ccc(OCC)cc1)S(=O)(=O)c1ccc2c3c(cccc13)C(=O)N2C` gave pPAFAH inh 2, EBNA-1 inhibitor 3, PAFAH1B3 inh 16, PAFAH1B2 inh -8, PAFAH2 inh -1 and ZTA counter -4.
Screening CC1CC(C)CN(CC(=O)Nc2cc(S(=O)(=O)N3CCOCC3)ccc2N2CCCC2)C1 (configuration not stated) returned pPAFAH inh -1, PAFAH1B3 inh 0, PAFAH1B2 inh 2, PAFAH2 inh 3 and ZTA counter -9.
COC(=O)c1ccc(CSc2nc3ccccc3s2)o1 was read as pPAFAH inh 3, EBNA-1 inhibitor -14, PAFAH1B3 inh 2, PAFAH1B2 inh 6, PAFAH2 inh 1 and ZTA counter -11.
COc1ccc(CNC(=O)C[C@H]2C[C@H](C(=O)N3CCCCC3)[C@@]3(C)c4[nH]c5cc(CCC(=O)N(C)C)ccc5c4CCN3C2=O)cc1OC was read as pPAFAH inh 2, PAFAH1B3 inh 6, PAFAH1B2 inh -1 and PAFAH2 inh -1.
`CC1CC(C)CN(S(=O)(=O)c2ccc3c(c2)CC(=O)N3)C1` (configuration not stated) gave pPAFAH inh 0, PAFAH1B3 inh 2, PAFAH1B2 inh 28*, PAFAH2 inh 3 and ZTA counter 8.
For O=C(COC(=O)c1ccc(S(=O)(=O)N2CCCC2)cc1)Nc1ccccc1 the results were pPAFAH inh 5, PAFAH1B3 inh 3, PAFAH1B2 inh 1, PAFAH2 inh 4 and ZTA counter -14.
`Cc1cc(OC(C)C(=O)N2CCN(c3ccc(F)cc3)CC2)c2c(C)cc(=O)oc2c1` (configuration not stated) gave pPAFAH inh 3, EBNA-1 inhibitor 4, PAFAH1B3 inh 10, PAFAH1B2 inh 2, PAFAH2 inh -2 and ZTA counter 1.
For O=C(CSc1nnc(-c2ccc(O)cc2)o1)Nc1ccccc1Br the results were pPAFAH inh 4, EBNA-1 inhibitor 5, PAFAH1B3 inh 8, PAFAH1B2 inh 1, PAFAH2 inh 2 and ZTA counter -2.
Screening CC[C@H](C)/C=C(C)/C=C/C(=O)Cc1cc(O)c(C)c(O)c1C=O returned pPAFAH inh 32*, EBNA-1 inhibitor 11, PAFAH1B3 inh -3, PAFAH1B2 inh -2, PAFAH2 inh -2 and ZTA counter 10.
Cc1nnsc1C(=O)NC(C)C12CC3CC(CC(C3)C1)C2 (configuration not stated) was read as pPAFAH inh 1, EBNA-1 inhibitor -13, PAFAH1B3 inh 3, PAFAH1B2 inh 29*, PAFAH2 inh 5 and ZTA counter -7.
Screening CC(C)(C)C(=O)Nc1cccc(-c2nc3ccccc3c(=O)o2)c1 returned pPAFAH inh -1, EBNA-1 inhibitor 3, PAFAH1B3 inh 8, PAFAH1B2 inh 2, PAFAH2 inh 27 and ZTA counter 8.
`Cc1ccc(S(=O)(=O)Nc2ccc(Cl)cc2C(=O)c2ccccc2)cc1` gave pPAFAH inh -1, EBNA-1 inhibitor 7, PAFAH1B3 inh 6, PAFAH1B2 inh 27*, PAFAH2 inh 6 and ZTA counter 6.
For Cc1cccc2c(N=O)c(O)[nH]c12 the results were pPAFAH inh 31*, EBNA-1 inhibitor -5, PAFAH1B3 inh 53*, PAFAH1B2 inh 30*, PAFAH2 inh 25 and ZTA counter -4.
`CCn1c(CN2CCN(C(c3ccccc3)c3ccccc3)CC2)nc2c1c(=O)n(C)c(=O)n2C` gave pPAFAH inh 5, EBNA-1 inhibitor -16, PAFAH1B3 inh 5, PAFAH1B2 inh -2, PAFAH2 inh 1 and ZTA counter -7.
